# Inconclusive results are not listed. Entries that show only a call come without a potency. Where a structure was tested more than once in an assay, its records may differ in their call. The source made the active and inactive calls. Unless noted, the call rests on the fitted dose curve.
# What was measured:
# [1] = Nuclear factor erythroid 2-related factor 2/antioxidant responsive element (Nrf2/ARE) small molecule agonists: qHTS cell viability counter screen in human keratinocytes (AID 1919968; active means well fitted curve in the direction sought with a large enough effect in the repeat runs; an effect the other way counts as inactive or inconclusive; further: nearly all actives have a fitted effect of over 55% in size; further: potency means the concentration at half of the fitted maximal effect)
# In short: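 Cells of the KeratinoSens line were plated at 1,500 per well and left for 5 h before compound transfer from DMSO stocks. After a 23 h incubation (37 C, 5% CO2), CellTiter-Fluor was added. Signal was taken as fluorescence intensity 1 h later.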
# [2] = Nuclear factor erythroid 2-related factor 2/antioxidant responsive element (Nrf2/ARE) small molecule agonists: luciferase reporter gene qHTS assay in human keratinocytes (AID 1919969); further: nearly all actives have a fitted effect of over 35% in size; further: potency means the concentration at half of the fitted maximal effect
# [3] = molecular target: Gonadotropin-releasing hormone receptor (Homo sapiens) (UniProt P30968); test: Human gonadotropin-releasing hormone receptor (GnRHR) small molecule agonists, calcium flux assay in GnRHR-HEK293 cells (AID 1920063); further: nearly all actives have a fitted effect of over 35% in size
# Chain of Gonadotropin-releasing hormone receptor (Homo sapiens) (P30968 whole entry, looked up): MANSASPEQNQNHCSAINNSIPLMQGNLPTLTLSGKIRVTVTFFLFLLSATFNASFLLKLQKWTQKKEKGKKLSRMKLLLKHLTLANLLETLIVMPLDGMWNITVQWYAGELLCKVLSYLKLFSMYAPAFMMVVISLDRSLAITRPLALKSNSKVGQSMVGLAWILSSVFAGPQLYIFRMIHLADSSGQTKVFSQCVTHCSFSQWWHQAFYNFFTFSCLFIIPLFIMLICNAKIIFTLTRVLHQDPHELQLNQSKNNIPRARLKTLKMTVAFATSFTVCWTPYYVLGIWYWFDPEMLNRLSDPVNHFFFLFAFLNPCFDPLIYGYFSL
# In short: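 Compounds dissolved in DMSO are pin-transferred onto dye-loaded GnRHR-HEK293 cells, which were seeded 18 h before at 37 C/5% CO2. Calcium signal is read as fluorescence intensity at 1 s intervals for 3 min.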
# [4] = molecular target: KiSS-1 receptor (Homo sapiens) (UniProt Q969F8); test: Human kisspeptin (KISS1R) small molecule agonists, calcium flux assay in KISS1R-HEK293 cells (AID 1920064; active means well fitted curve in the direction sought with a large enough effect in the repeat runs; an effect the other way counts as inactive or inconclusive)
# Chain of KiSS-1 receptor (Homo sapiens) (Q969F8 whole entry, looked up): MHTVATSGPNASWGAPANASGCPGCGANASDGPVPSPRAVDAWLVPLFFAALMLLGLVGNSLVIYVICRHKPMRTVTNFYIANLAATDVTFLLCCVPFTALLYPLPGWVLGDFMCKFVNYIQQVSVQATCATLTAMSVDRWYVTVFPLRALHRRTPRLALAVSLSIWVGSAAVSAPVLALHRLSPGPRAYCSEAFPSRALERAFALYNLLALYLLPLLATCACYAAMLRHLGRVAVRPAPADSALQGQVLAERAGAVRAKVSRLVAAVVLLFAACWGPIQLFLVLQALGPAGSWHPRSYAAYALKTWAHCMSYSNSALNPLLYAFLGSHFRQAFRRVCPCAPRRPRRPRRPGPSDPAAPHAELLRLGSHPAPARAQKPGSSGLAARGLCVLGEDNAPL
# In short: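 Cell line: HEK293, stable human KISS1R. Dye loading 1 h at 37 C after 18 h culture. Read: kinetic fluorescence, 480/540 nm, 3 min at 1 s intervals.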
# [5] = G protein-coupled receptor (GPCR) small molecule agonists, calcium flux assay: HEK293 wild type cell line counter screen (AID 1920065)
# In short: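 Tox21 10K compounds, 15 concentrations each in triplicate, pin-transferred in DMSO onto dye-loaded cells; kinetic read at 480/540 nm for 3 min, 1 s intervals.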
# [6] = p53 small molecule agonists, cell-based qHTS assay with human liver microsomes (AID 1963577)
# In short: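 Compounds act here after metabolic activation: human liver microsomes and NADPH, both at 0.5 mg/mL final, were co-added to p53RE-bla cells. Incubation ran 16 h at 37 C, followed by LiveBLAzer detection.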
# [7] = p53 small molecule agonists, cell-based qHTS assay with rat liver microsomes (AID 1963578)
# In short: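 Read-out is beta-lactamase reporter fluorescence (LiveBLAzer, 2 h, room temperature, dark) in p53RE-bla cells treated 16 h at 37 C with compound, rat liver microsomes and NADPH, both 0.5 mg/mL final.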
# [8] = p53 small molecule agonists, cell-based qHTS assay with human liver microsomes: qHTS cell viability counter screen (AID 1963579); further: nearly all actives have a fitted effect of over 45% in size
# In short: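 Cells carrying the p53 response-element beta-lactamase reporter are treated for 16 h at 37 C with test compounds in the presence of human liver microsomes and NADPH (both 0.5 mg/mL final); ATP-based CellTiter-Glo luminescence then reports viability.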
# [9] = p53 small molecule agonists, cell-based qHTS assay with rat liver microsomes: qHTS cell viability counter screen (AID 1963580); further: nearly all actives have a fitted effect of over 45% in size
# In short: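 Luminescent ATP readout (CellTiter-Glo, 30 min at room temperature) reports viability of p53RE-bla HCT-116 cells after 16 h at 37 C with test compounds under metabolic activation by rat liver microsomes and NADPH at 0.5 mg/mL final each.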
# [10] = p53 small molecule agonists, cell-based qHTS assay: qHTS cell viability counter screen (AID 1963581); further: nearly all actives have a fitted effect of over 45% in size
# In short: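 ATP content measured by luminescence in HCT-116 p53RE-bla cells treated 16 h at 37 C, same wells as the reporter screen.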
# [11] = p53 small molecule agonists, cell-based qHTS assay (AID 1963582; active means well fitted activation curve with a large enough effect in the signal ratio in the repeat runs, not every such curve was filed as active; the % refers to the signal ratio)
# In short: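 16 h compound exposure (37 C) of p53 response element–bla cells, preceded by 5 h recovery at 37 C/5% CO2; read-out via LiveBLAzer B/G FRET substrate, 2 h RT, fluorescence intensity.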
# [12] = molecular target: Muscarinic acetylcholine receptor M1 (Homo sapiens) (UniProt P11229); test: Cholinergic receptor muscarinic 1 (CHRM1) small molecule antagonists, cell-based qHTS assay (AID 1963588); further: nearly all actives have a fitted effect of over 40% in size; further: potency means the concentration at half of the fitted maximal effect
# Chain of Muscarinic acetylcholine receptor M1 (Homo sapiens) (P11229 whole entry, looked up): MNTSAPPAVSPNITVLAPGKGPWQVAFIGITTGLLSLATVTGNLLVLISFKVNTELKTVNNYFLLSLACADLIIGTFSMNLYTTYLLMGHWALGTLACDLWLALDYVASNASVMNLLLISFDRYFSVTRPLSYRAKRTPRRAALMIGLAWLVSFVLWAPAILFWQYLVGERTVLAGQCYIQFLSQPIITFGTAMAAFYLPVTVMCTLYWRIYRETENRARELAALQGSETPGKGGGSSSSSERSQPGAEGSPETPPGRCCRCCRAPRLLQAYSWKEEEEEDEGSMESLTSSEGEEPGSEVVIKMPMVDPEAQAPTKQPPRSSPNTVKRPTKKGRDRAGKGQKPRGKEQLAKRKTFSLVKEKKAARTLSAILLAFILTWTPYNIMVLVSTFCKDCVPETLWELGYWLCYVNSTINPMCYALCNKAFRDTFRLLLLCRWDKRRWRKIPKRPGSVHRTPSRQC
# In short: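 Compounds were tested at 15 concentrations in three independent runs. Dye-loaded CHRM1-CHO cells were exposed 5 min at room temperature before stimulation by acetylcholine added at 50nM. Intracellular calcium was read kinetically on FDSS for 3 min.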
# [13] = molecular target: Muscarinic acetylcholine receptor M1 (Homo sapiens) (UniProt P11229); test: Cholinergic receptor muscarinic 1 (CHRM1) small molecule agonists, cell-based qHTS assay (AID 1963589); further: nearly all actives have a fitted effect of over 35% in size
# In short: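 Homogeneous fluorescence calcium flux, agonist mode. Human M1-expressing CHO cells; compound dosed at 15 concentrations, three independent runs; signal sampled every 1 sec.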
# [14] = cAMP Responsive Elements (CRE) small molecule agonists, cell-based qHTS assay (AID 1963590)
# In short: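 HEK 293T cells stably bearing CRE-bla were plated at 2,000 cells per well and rested 18 h. Compounds, positive controls or DMSO were added for 3 h at 37 C. LiveBLAzer B/G substrate was then loaded for 2 h at room temperature.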
# [15] = cAMP Responsive Elements (CRE) small molecule antagonists, cell-based qHTS assay (AID 1963591; active means well fitted inhibition curve with a large enough effect in the signal ratio in the repeat runs, not every such curve was filed as active; the % refers to the signal ratio)
# In short: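 First, CRE-bla HEK293T cells settled 18 h at 37 C. Next, compound and 0.25 uM final NKH477 were applied for 3 h. Last, LiveBLAzer B/G substrate was loaded for 2 h at room temperature.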
# [16] = molecular target: Beta-2 adrenergic receptor (Homo sapiens) (UniProt P07550); test: Adrenergic beta2 receptor (ADRB2) small molecule antagonists, cell-based qHTS assay (AID 1963592); further: series mostly up to about 92 µM; nearly all actives have a fitted effect of over 50% in size
# Chain of Beta-2 adrenergic receptor (Homo sapiens) (P07550 whole entry, looked up): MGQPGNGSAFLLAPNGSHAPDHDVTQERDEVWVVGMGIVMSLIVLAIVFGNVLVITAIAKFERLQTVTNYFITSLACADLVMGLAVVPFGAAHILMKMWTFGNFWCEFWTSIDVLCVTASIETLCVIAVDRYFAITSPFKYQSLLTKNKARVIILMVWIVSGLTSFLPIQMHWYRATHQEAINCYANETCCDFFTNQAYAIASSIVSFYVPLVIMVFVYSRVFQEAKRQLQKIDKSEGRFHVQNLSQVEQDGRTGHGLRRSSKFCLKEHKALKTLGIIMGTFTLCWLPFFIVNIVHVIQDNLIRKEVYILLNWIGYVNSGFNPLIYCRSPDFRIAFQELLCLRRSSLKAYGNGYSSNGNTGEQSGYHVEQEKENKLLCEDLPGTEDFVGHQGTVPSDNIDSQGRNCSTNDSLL
# In short: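 Assay format: CHO-ADRB2 cells, 18-20hr seeding at 37C/5% CO2, then compound plus 1nM isoproterenol agonist mix for 0.5hr RT. Homogeneous time-resolved fluorescence cAMP detection after 1hr, expressed as 665/615 nm ratio.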
# [17] = molecular target: D(2) dopamine receptor (Homo sapiens) (UniProt P14416); test: Dopamine D2 receptor (DRD2) small molecule agonists, cell-based qHTS assay (AID 1963594); further: nearly all actives have a fitted effect of over 35% in size
# Chain of D(2) dopamine receptor (Homo sapiens) (P14416 whole entry, looked up): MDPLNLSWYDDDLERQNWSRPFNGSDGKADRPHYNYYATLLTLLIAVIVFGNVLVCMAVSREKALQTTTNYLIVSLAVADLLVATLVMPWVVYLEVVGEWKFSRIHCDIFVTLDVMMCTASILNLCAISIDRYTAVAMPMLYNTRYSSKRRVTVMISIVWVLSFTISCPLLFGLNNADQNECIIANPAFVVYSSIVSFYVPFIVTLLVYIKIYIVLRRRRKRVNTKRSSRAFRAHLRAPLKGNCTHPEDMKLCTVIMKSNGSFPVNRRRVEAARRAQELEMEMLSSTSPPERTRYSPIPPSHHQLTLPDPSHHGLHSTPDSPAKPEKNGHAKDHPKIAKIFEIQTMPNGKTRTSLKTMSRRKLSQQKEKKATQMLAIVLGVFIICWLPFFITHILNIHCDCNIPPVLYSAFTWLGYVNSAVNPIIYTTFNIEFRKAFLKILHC
# In short: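 HEK293 cells stably expressing DRD2 were cultured 24 h at 37 C, then given Ro20-1724 (0.1 mM final) and compounds for 10 min at room temperature. NKH477 (200nM) was then added for 30 min. cAMP was read by HTRF.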
# [18] = molecular target: D(2) dopamine receptor (Homo sapiens) (UniProt P14416); test: Dopamine D2 receptor (DRD2) small molecule antagonists, cell-based qHTS assay (AID 1963595; active means well fitted inhibition curve with a large enough effect in the signal ratio in the repeat runs, with a control signal flat; the % refers to the signal ratio)
# In short: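 In this cell-based antagonist screen, compounds act for 10 min at room temperature before a 30 min challenge with 12 nM quinpirole and 200 nM NKH477. cAMP is quantified by HTRF competition in DRD2-HEK293 cells containing 0.1 mM Ro20-1724.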
# [19] = molecular target: 5-hydroxytryptamine receptor 2A (Homo sapiens) (UniProt P28223); test: 5-hydroxytryptamine receptor 2A (HTR2A) small molecule agonists, cell-based qHTS assay (AID 1963587); further: nearly all actives have a fitted effect of over 30% in size; further: potency means the concentration at half of the fitted maximal effect
# Chain of 5-hydroxytryptamine receptor 2A (Homo sapiens) (P28223 whole entry, looked up): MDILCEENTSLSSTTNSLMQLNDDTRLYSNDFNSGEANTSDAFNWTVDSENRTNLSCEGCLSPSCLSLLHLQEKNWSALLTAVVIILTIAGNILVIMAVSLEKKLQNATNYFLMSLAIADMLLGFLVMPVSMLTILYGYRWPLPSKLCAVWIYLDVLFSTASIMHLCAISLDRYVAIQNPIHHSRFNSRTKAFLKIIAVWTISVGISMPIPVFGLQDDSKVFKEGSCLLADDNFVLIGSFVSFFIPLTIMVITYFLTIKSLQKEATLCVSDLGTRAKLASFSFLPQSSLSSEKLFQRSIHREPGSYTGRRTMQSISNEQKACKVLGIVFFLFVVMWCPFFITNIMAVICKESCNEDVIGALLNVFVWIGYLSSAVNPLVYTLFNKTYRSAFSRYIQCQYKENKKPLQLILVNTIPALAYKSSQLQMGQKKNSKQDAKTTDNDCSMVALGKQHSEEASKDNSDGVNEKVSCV
# In short: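 HTR2A-CHO cells, plated 18 h at 37 C/5% CO2, dye-loaded 1 h at 37 C; compounds in DMSO added by pin tool (agonist mode). Intracellular calcium flux read as kinetic fluorescence on FDSS over 2 min at 1 s intervals.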
# [20] = molecular target: Beta-2 adrenergic receptor (Homo sapiens) (UniProt P07550); test: Adrenergic beta2 receptor (ADRB2) small molecule agonists, cell-based qHTS assay (AID 1963593); further: potency means the concentration at half of the fitted maximal effect;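 on activation: CHO cells stably overexpressing human ADRB2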
# In short: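 CHO cells stably over-expressing ADRB2 were plated overnight at 37C, then dosed with compounds plus a stimulation mix containing 100uM IBMX and 25uM Ro-20-1724 for 0.5hr at room temperature. cAMP was measured by HTRF competition, 1hr.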
compound,measurement,setting,value
O=[N+]([O-])c1ccccc1CCO,Potency,[1],inactive
same,Potency,[2],inactive
same,Potency,[3],inactive
same,Potency,[4],inactive
same,Potency,[5],inactive
same,Potency,[6],inactive
same,Potency,[7],inactive
same,Potency,[8],inactive
same,Potency,[9],inactive
same,Potency,[10],inactive
same,Potency,[11],inactive
same,Potency,[12],0.0011 µM (active)
same,Potency,[13],inactive
same,Potency,[14],inactive
same,Potency,[15],inactive
same,Potency,[16],inactive
same,Potency,[17],inactive
same,Potency,[18],inactive
CCSC(=O)N(CC(C)C)CC(C)C,Potency,[1],inactive
same,Potency,[2],inactive
same,Potency,[3],inactive
same,Potency,[4],inactive
same,Potency,[5],inactive
same,Potency,[6],inactive
same,Potency,[7],inactive
same,Potency,[8],inactive
same,Potency,[9],inactive
same,Potency,[10],inactive
same,Potency,[11],inactive
same,Potency,[19],inactive
same,Potency,[12],inactive
same,Potency,[13],inactive
same,Potency,[14],inactive
same,Potency,[15],inactive
same,Potency,[16],inactive
same,Potency,[20],inactive
same,Potency,[17],inactive
same,Potency,[18],inactive
Cc1occc1SSc1ccoc1C,Potency,[1],inactive
same,Potency,[2],61.1 µM (active)
same,Potency,[3],inactive
same,Potency,[4],inactive
same,Potency,[5],inactive
same,Potency,[6],inactive
same,Potency,[7],inactive
same,Potency,[8],inactive
same,Potency,[9],inactive
same,Potency,[10],inactive
same,Potency,[11],inactive
same,Potency,[13],inactive
same,Potency,[14],inactive
same,Potency,[15],inactive
same,Potency,[16],inactive
same,Potency,[17],inactive
CCCCC(CC)COC(=O)CCCCCCCC(=O)OCC(CC)CCCC (stereo unspecified),Potency,[1],54.5 µM (active) and inactive
same,Potency,[2],15.4 µM (active) and inactive
same,Potency,[3],inactive
same,Potency,[4],inactive
same,Potency,[5],inactive
same,Potency,[6],inactive
same,Potency,[7],inactive
same,Potency,[8],inactive
same,Potency,[9],inactive
same,Potency,[10],inactive
same,Potency,[11],inactive
same,Potency,[19],9.77 µM (active) and inactive
same,Potency,[12],inactive
same,Potency,[13],inactive
same,Potency,[14],inactive
same,Potency,[15],inactive
same,Potency,[16],inactive
same,Potency,[20],inactive
same,Potency,[17],inactive
same,Potency,[18],inactive
C=CC(=O)OCCOC1C2CCC1C1CC=CC12 (stereo unspecified),"activity change, negative = cytotoxicity",[1],0.243% [at 19 µM] (inactive)
same,"activity, positive = activation",[2],-2.46% [at 19 µM] (inactive)
same,activity change,[3],"-0.687% [at 11.8 µM, stronger effect = higher value] (inactive)"
same,activation,[4],0.154% [at 15.8 µM] (inactive)
same,activation,[5],0.0334% [at 11.8 µM] (inactive)
same,activation,[6],-3.49% [at 13.5 µM] (inactive)
same,activation,[7],-1.33% [at 13.6 µM] (inactive)
same,"activity change, negative = cytotoxicity",[8],-0.599% [at 13.5 µM] (inactive)
same,"activity change, negative = cytotoxicity",[9],-0.677% [at 13.5 µM] (inactive)
same,"activity change, negative = cytotoxicity",[10],10.1% [at 13.5 µM] (inactive)
same,activation,[11],-0.725% [at 13.5 µM] (inactive)
same,"activity, negative = inhibition",[12],1.12% [at 12.6 µM] (inactive)
same,activation,[13],0.0965% [at 15.8 µM] (inactive)
same,activation,[14],-0.462% [at 19 µM] (inactive)
same,"activity change, negative = inhibition",[16],-1.49% [at 19 µM] (inactive)
same,activation,[20],-22.8% [at 19 µM] (inactive)
same,"activity change, negative = inhibition",[18],7.6% [at 18.9 µM] (inactive)
CC(=O)OCCOCCOCCOC(C)=O,Potency,[1],inactive
same,Potency,[2],inactive
same,Potency,[3],inactive
same,Potency,[4],inactive
same,Potency,[5],inactive
same,Potency,[6],inactive
same,Potency,[7],inactive
same,Potency,[8],inactive
same,Potency,[9],inactive
same,Potency,[10],inactive
same,Potency,[11],inactive
same,Potency,[12],inactive
same,Potency,[13],inactive
same,Potency,[14],inactive
same,Potency,[15],inactive
same,Potency,[16],inactive
same,Potency,[20],53.8 µM (active) and inactive
same,Potency,[17],inactive
same,Potency,[18],inactive
COc1ccc(-c2coc3cc(O)cc(O)c3c2=O)cc1,Potency,[1],inactive
same,Potency,[2],inactive
same,Potency,[3],inactive
same,Potency,[4],inactive
same,Potency,[5],inactive
same,Potency,[6],inactive
same,Potency,[7],inactive
same,Potency,[8],inactive
same,Potency,[9],inactive
same,Potency,[10],inactive
same,Potency,[11],inactive
same,Potency,[12],inactive
same,Potency,[13],inactive
same,Potency,[17],inactive
N#CC1(c2ccc(F)cc2)CCC(=O)CC1,Potency,[1],inactive
same,Potency,[2],inactive
same,Potency,[3],inactive
same,Potency,[4],inactive
same,Potency,[5],inactive
same,Potency,[6],inactive
same,Potency,[7],inactive
same,Potency,[8],inactive
same,Potency,[9],inactive
same,Potency,[10],inactive
same,Potency,[11],inactive
same,Potency,[12],inactive
same,Potency,[14],inactive
same,Potency,[16],inactive
same,Potency,[20],inactive
same,Potency,[17],inactive
same,Potency,[18],inactive

# Source: PubChem BioAssay (Tox21)
